Experimental data taken from PubChem BioAssay AID2391 (Southern Research Specialized Biocontainment Screening …, 2010).
In all, about 310,000 compounds went through this assay and about 410 (0.13%) were called active. About 2% were inconclusive and are not listed. How the calls were made is not given here. Not all results are given here. Potency and affinity values are given separately.

Assay: inhibition of RSV-induced cytopathic effect – HEp-2 cells, primary 10 µM value included (AID 2391)
Settings: at 10 µM, hits give high values

CPE inhibition, inactive:
O=C(NCc1cccnc1)Nc1ccc(Br)cc1Cl 1.28%
COc1ccc(N2CCN(C(=O)CCc3cc(OC)c(OC)c(OC)c3)CC2)cc1 1.91%
CN(C)CCCNc1cc(-c2ccccc2)nc2cc(-c3cccc(F)c3)nn12 -1.34%
Cc1cc(NCCCn2ccnc2)n2nc(-c3ccc(F)cc3)cc2n1 -1.16%
Cc1cc(NCCCO)n2nc(-c3cccs3)cc2n1 9%
COCCNc1cc(C)nc2cc(-c3ccc(C)cc3)nn12 2.67%
Cc1nc2cc(NC(=O)N(C)c3ccc4ccccc4c3)ccc2o1 12.7%
CCOCCCn1c(SCC(=O)Nc2ccc(NC(C)=O)cc2)nc2ccccc2c1=O 0.96%
CC(=O)c1c(C)[nH]c(C(=O)OCC(=O)Nc2cccc(S(=O)(=O)N(C)C)c2)c1C 6.22%
CCN(CC)C1=N/C(=C\c2ccco2)C(=O)N1c1ccccc1 2.62%
CCSC1=N/C(=C\c2ccccc2)C(=O)N1c1ccc(OC)cc1 2.7%
CN(C(=O)CCCN1C(=O)c2ccccc2C1=O)C1CCCCC1 2.46%
COc1ccc(CNC(=O)Nc2cc(C)ccc2C)cc1 2.36%
O=C1CCC([N+](=O)[O-])C(c2ccc(Cl)c([N+](=O)[O-])c2)N1 (configuration not stated) -2.01%
O=C1CCSc2ccc(Cl)cc2N1Cc1ccccc1 1.94%
O=C1CCSc2ccc(Cl)cc2N1Cc1ccc(Cl)cc1 45.3%
Cc1ccc(S(=O)(=O)CCC(=O)Nc2sccc2C#N)cc1 0.59%
COC(=O)Cc1ccc(NC(=S)N2CCN(c3ccc(OC)cc3)CC2)cc1 13.6%
COc1ccc2nc(NC(=O)c3ccccc3C(=O)O)sc2c1 1.92%
COc1ccc2nc(NC(=O)c3ccccc3F)sc2c1 3.79%
Cc1ccc(S(=O)(=O)N2[C@@H](c3ccc(F)cc3)C(C(=O)O)=CC[C@H]2c2cccc(Cl)c2)cc1 1.86%
CCc1cc(S(=O)(=O)N2CCN(C(=O)c3ccco3)CC2)ccc1OC 3.94%
C=CCN(Cc1nc(-c2cc(OC)ccc2OC)oc1C)C1CCS(=O)(=O)C1 (configuration not stated) -0.75%
CCOc1ccc(C2c3[nH]c4ccccc4c3CCN2Cc2cccn2-c2ncccn2)cc1 (configuration not stated) 43.1%
Fc1ccccc1C1c2[nH]c3ccccc3c2CCN1Cc1cccn1-c1ncccn1 (configuration not stated) 16.6%
CC(C)(C)c1ccc(-c2nc(C#N)c(NCc3cccnc3)o2)cc1 0.34%
COc1ccc(C(C)(C)C)cc1NC(=O)c1ccc[n+]([O-])c1 0.85%
O=C(NCc1ccccc1)c1ccc[n+]([O-])c1 0.02%
CC(=O)C1=C(O)C(=O)N(c2nccs2)C1c1ccc(F)cc1 (configuration not stated) 1.72%
O=c1/c(=C\c2ccc(F)cc2)sc2n1CCCN=2 0.07%
Cc1cccnc1Nc1nc(-c2ccc(F)cc2)cs1 14.5%
Cc1ccc2cc3cc(C(=O)NC4CCCCC4)oc3nc2c1 4.34%
Cc1ccc2cc3cc(C(=O)N4CCCCCC4)oc3nc2c1 58.9%
COc1ccc2cc3cc(C(=O)N4CCCC(C)C4)oc3nc2c1 (configuration not stated) -0.12%
CCCCN(C)C(=O)c1cc2cc3ccc(OC)cc3nc2o1 12.1%
COc1ccc2cc3cc(C(=O)N4CCCCCC4)oc3nc2c1 5.67%
CCCCN(CC)C(=O)c1cc2cc3ccc(OC)cc3nc2o1 20.6%
COc1ccc(/C=N/N=C2/NC(=O)C(CC(=O)O)S2)cc1OCc1ccc(Cl)cc1Cl (configuration not stated) 1.42%
CCOc1cc(/C=N/N=C2/NC(=O)C(CC(=O)O)S2)ccc1OCc1ccc(Cl)cc1 (configuration not stated) 2%
CC(C)NC(=O)CCNC(=O)c1ccc(F)cc1 0.45%
CCCCCCC(C)n1[nH]c(=O)c2c(C)cc(C)nc21 (configuration not stated) 6.56%
COCCCNC(=O)c1cc(-c2cccnc2)nc2ccccc12 1.57%
O=C(Nc1ncccn1)c1cc(-c2cccc(Br)c2)nc2ccccc12 10.3%
COCCNC(=O)COC(=O)c1cc(-c2ccc(OC)cc2)nc2ccccc12 2.44%
O=C(NC1=NCCS1)c1cc(-c2cccnc2)nc2ccccc12 3.02%
O=C(NC1=NCCS1)c1cc(-c2ccc(F)cc2)nc2ccccc12 8.35%
COc1cccc(-c2cc(C(=O)Nc3ccncc3)c3ccccc3n2)c1 18.1%
Cc1ccc2nc(SCc3cn4cccnc4n3)[nH]c2c1 0.92%
CC(C(=O)Nc1cccc([N+](=O)[O-])c1)n1nnc2ccccc21 (configuration not stated) -0.02%
CCC1Sc2ccc(S(=O)(=O)CCC(=O)Nc3c(Cl)cc(OC)cc3OC)cc2NC1=O (configuration not stated) 12.2%
Cc1ccc(N2CCN(C(=O)NC3CCCCC3)CC2C)cc1 (configuration not stated) 3.66%
COc1ccc(NC(=O)NCCCN2CCN(c3ccccc3F)CC2)cc1 -2.01%
CCOc1ccc(C(=O)CN2C(=O)NC3(CCCCCC3)C2=O)cc1 1.63%
COc1cc2c(cc1OC)C(C)N(C(=O)c1ccc(Br)o1)CC2 (configuration not stated) 4.76%
COc1cc2c(cc1OC)C(C)N(C(C)=O)CC2 (configuration not stated) -1.08%
COc1cc2c(cc1OC)C(C)N(C(=O)/C=C/c1cc(OC)c(OC)c(OC)c1)CC2 (configuration not stated) 1.08%
COc1cc2c(cc1OC)C(C)N(C(=O)c1ccc(C)o1)CC2 (configuration not stated) 3.08%
Cc1ccc(NC(=O)c2c(F)cccc2Cl)cc1S(=O)(=O)N1CCOCC1 2.31%
COc1ccc(N2C(=O)C(CC(=O)Nc3ccccc3)N(Cc3ccccn3)C2=S)cc1 (configuration not stated) 4.08%
CCOc1ccc(NC(=O)CC2C(=O)N(c3ccccc3)C(=S)N2Cc2ccccn2)cc1 (configuration not stated) 7.95%
CCOc1ccc(NC(=O)CC2C(=O)N(c3ccccc3)C(=O)N2Cc2ccccn2)cc1 (configuration not stated) 3.73%
CCOc1ccc(NC(=O)CC2C(=O)N(c3ccc(OC)cc3)C(=S)N2Cc2ccccn2)cc1 (configuration not stated) -1.46%
CCCCCc1cc(=O)oc2c(C(CCN3CCCCC3)c3ccc(OC)cc3)c(OC)cc(OC)c12 (configuration not stated) -3.75%
C[C@@]12C(=O)N(c3ccc(F)cc3)C(=O)N1[C@@H]1c3ccccc3OC[C@@H]1[C@H]2c1ccccc1 6.7%
COc1cccc2c1c(NC(=O)c1cc(C)on1)nn2C 2.09%
COc1cccc2c1c(NC(=O)Nc1ccc(F)cc1F)nn2C 1.98%
CC(=O)Nc1ccc(NC(=O)C2CCC(N3C(=O)C4C5C=CC(C6CC56)C4C3=O)CC2)cc1 (configuration not stated) 1.77%
CC(C(=O)N1CCCC1)N1CCN(S(=O)(=O)c2ccc(C(C)(C)C)cc2)CC1 (configuration not stated) 0.2%
Cc1ccc(CSCC(=O)Nc2ccccc2F)cc1 0.6%
Cc1c(NC(=O)CSCc2ccccc2)cccc1C(=O)O -0.3%
O=C(CSc1nc2ccccc2s1)N/N=C/c1ccco1 0.58%
Cn1cccc1Cc1nnc(SCC(=O)Nc2ccc3c(c2)OCCO3)n1-c1ccc(F)cc1 0.23%
Cc1ccc(C(=O)N[C@H](C(=O)OCC(=O)Nc2cccc(S(N)(=O)=O)c2)C(C)C)cc1 -0.34%
O=C(NC1CCCCC1)c1ccc(N2CCCC2=O)cc1 2.08%
Cn1ncc(Br)c1C(=O)N1CCOCC1 3.84%
O=C(CNC(=O)c1ccccc1F)NCCOc1ccccc1Cl 0.24%
O=C(NCCOc1ccccc1Cl)C(=O)NCCOc1ccccc1Cl 3.63%
CC1CCN(C(=O)COc2ccccc2F)CC1 4.04%
COC(=O)c1cc(S(=O)(=O)N2CCC(C)CC2)ccc1F 0.31%
CCN1C(=O)[C@H]2[C@@H](c3ccc(C)cc3)N3C(=O)N(c4cccc(Cl)c4)C(=O)[C@@]3(CC(C)C)[C@H]2C1=O 3.11%
N#Cc1ccc(CSc2nnc(-c3cccnc3)n2-c2ccccc2)cc1 0.49%
Cc1ccc2c(C)c(C(=O)N3CCN(Cc4ccccn4)CC3)oc2c1C 1.72%
Cc1ccc2c(C)c(C(=O)N3CCN(c4cnccn4)CC3)oc2c1C 16.7%
CC(C)N(CCO)Cc1nc(C(c2ccccc2)c2ccccc2)no1 -0.29%
Cc1c(C(=O)NCC2CCCO2)oc2ccc(Br)cc12 (configuration not stated) 3.18%
O=C(NCc1ccccc1)c1ccc(NC(=O)C2CCCO2)cc1 (configuration not stated) 0.29%
Cc1ccc(-n2c(SCC(=O)N3CC(=O)Nc4ccccc43)nc3ccccc3c2=O)cc1 3.64%
O=C1CN(C(=O)CSc2nc3ccccc3c(=O)n2Cc2ccc(F)cc2)c2ccccc2N1 16.3%
O=C(COC(=O)CNC(=O)c1ccc(Cl)cc1)NC1CCCCCC1 -0.18%
CCOCCCNC(=O)C1CCCN1C(=O)NC1CCCCC1 (configuration not stated) 1.83%
CCOC(=O)N/N=C(\C)c1cccs1 -0.75%
Nc1ccc(-c2nc3ccccc3o2)cc1 2.51%
Nc1ccc(-c2nc3ccccc3[nH]2)cc1 -0.76%
Cc1ccc(S(=O)(=O)Nc2ccc3nc(-c4cccn4C)[nH]c3c2)cc1 2.21%
O=C(Nc1ccc(S(=O)(=O)Nc2nccs2)cc1)C1CCCCC1 1.14%
O=C(NC(=S)Nc1ccc(S(=O)(=O)Nc2nccs2)cc1)C1CC1 -0.1%
O=C(c1cccc(N2C(=O)C3C4C=CC(C4)C3C2=O)c1)N1CCN(c2ccccc2F)CC1 (configuration not stated) 1.69%
O=C(c1cccc(N2C(=O)C3C4C=CC(C4)C3C2=O)c1)N1CCN(c2ccccc2)CC1 (configuration not stated) 3.62%
Cc1ccc(S(=O)(=O)NCCC(=O)NCC(c2ccc(F)cc2)N2CCOCC2)cc1 (configuration not stated) -0.75%
COc1ccc(CNC(=S)Nc2cccc(OC)c2)cc1 0.93%
CCOc1cc(S(=O)(=O)N(CC)CC)ccc1Br 0.38%
COc1ccccc1CNC(=O)CN(C)S(=O)(=O)c1ccc(Br)s1 3.3%
